Measurements taken from article PMC7862700, “An all-to-all approach to the identification of sequence-specific readers for epigenetic DNA modifications on cytosine”.

Columns and labels:
Assay in all cases: DAPPL (digital affinity profiling via proximity ligation, sequencing); 10 mM Tris-HCl pH 7.5, 50 mM NaCl, 1 mM DTT, 4% glycerol, room temperature, 30 min; GST-TFs on glutathione beads, 16-mer random dsDNA library, 0.1% formaldehyde crosslink after washing; high values mean tight binding
[1] = biological target: T1, FLI1 (Homo sapiens, UniProt Q01543 1-452); conditions: protein: recombinant; tags: N-terminal GST; dsDNA, one strand shown
T1 sequence: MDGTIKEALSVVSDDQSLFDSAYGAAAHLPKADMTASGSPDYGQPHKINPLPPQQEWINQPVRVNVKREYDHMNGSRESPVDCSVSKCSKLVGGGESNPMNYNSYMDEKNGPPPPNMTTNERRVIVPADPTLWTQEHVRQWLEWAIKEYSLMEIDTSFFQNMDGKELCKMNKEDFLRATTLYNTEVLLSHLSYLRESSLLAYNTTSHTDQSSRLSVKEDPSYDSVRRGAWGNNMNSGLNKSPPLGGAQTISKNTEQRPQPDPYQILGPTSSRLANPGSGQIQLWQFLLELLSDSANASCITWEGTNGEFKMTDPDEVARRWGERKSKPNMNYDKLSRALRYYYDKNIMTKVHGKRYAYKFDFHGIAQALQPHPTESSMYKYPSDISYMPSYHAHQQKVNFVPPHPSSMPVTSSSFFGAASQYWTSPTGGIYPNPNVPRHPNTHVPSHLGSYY
In short: (§1)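 Beads coated with glutathione captured GST-fused human transcription factors that had been expressed in yeast, and the factors were then given DNA barcodes and pooled with a tag-only sample. The pools were incubated with 200 nmole of a random double-stranded 16-mer DNA library in Tris/NaCl/DTT/glycerol buffer for 30 min at room temperature, washed, crosslinked with 0.1% formaldehyde and proximity-ligated with BsaI/T4 ligase at 37 °C for 1 h. PCR amplification and Illumina NextSeq500 sequencing came last. Binding signal is each hexamer's read frequency for a factor divided by its frequency for the tag-only sample.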

[2] = biological target: T2, ELK1 (Homo sapiens, UniProt P19419 1-428); conditions: protein: recombinant; tags: N-terminal GST; dsDNA, one strand shown
T2 sequence: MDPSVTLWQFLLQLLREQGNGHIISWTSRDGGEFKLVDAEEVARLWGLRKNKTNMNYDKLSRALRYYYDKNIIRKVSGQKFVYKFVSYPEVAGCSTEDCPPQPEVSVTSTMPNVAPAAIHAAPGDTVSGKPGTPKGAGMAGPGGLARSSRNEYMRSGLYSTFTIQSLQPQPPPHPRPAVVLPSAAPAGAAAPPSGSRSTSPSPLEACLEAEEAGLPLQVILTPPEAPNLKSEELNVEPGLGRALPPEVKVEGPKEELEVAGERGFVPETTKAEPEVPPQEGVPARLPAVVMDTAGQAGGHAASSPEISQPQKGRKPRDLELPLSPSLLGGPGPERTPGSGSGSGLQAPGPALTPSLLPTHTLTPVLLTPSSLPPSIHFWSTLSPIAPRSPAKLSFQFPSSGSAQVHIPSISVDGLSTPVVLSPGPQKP
In short: as §1

[3] = biological target: T3, GABPA (Homo sapiens, UniProt Q06546 1-454); conditions: protein: recombinant; tags: N-terminal GST; dsDNA, one strand shown
T3 sequence: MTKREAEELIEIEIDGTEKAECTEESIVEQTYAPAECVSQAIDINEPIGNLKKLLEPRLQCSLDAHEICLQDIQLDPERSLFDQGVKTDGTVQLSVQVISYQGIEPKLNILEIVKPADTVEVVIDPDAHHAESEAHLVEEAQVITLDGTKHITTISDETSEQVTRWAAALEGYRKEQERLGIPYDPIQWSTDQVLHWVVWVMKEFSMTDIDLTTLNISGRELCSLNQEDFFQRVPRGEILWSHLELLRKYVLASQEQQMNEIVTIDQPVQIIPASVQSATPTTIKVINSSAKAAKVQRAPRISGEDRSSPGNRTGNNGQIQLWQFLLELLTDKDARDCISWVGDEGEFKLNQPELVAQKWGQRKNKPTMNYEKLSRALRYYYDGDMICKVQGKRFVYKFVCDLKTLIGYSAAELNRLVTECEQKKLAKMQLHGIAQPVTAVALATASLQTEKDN
In short: as §1

[4] = biological target: T4, ERG (Homo sapiens, UniProt P11308 1-479); conditions: protein: recombinant; tags: N-terminal GST; dsDNA, one strand shown
T4 sequence: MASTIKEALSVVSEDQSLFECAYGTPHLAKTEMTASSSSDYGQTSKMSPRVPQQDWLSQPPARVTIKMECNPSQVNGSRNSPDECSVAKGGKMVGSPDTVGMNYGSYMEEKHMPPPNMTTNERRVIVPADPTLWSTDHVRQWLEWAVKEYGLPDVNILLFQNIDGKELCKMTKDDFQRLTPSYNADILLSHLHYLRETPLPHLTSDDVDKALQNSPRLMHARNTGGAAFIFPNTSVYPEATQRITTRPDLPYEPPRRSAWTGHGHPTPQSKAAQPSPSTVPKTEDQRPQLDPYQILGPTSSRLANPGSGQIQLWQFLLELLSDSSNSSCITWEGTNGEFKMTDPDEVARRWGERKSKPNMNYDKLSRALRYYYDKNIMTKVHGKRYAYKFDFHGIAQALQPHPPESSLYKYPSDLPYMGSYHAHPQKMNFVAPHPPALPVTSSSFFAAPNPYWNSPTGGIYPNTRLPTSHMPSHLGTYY
In short: as §1

[5] = biological target: ELF1 (Homo sapiens, UniProt P32519 1-619); conditions: protein: recombinant; tags: N-terminal GST; dsDNA, one strand shown
Chain of ELF1 (P32519 whole entry): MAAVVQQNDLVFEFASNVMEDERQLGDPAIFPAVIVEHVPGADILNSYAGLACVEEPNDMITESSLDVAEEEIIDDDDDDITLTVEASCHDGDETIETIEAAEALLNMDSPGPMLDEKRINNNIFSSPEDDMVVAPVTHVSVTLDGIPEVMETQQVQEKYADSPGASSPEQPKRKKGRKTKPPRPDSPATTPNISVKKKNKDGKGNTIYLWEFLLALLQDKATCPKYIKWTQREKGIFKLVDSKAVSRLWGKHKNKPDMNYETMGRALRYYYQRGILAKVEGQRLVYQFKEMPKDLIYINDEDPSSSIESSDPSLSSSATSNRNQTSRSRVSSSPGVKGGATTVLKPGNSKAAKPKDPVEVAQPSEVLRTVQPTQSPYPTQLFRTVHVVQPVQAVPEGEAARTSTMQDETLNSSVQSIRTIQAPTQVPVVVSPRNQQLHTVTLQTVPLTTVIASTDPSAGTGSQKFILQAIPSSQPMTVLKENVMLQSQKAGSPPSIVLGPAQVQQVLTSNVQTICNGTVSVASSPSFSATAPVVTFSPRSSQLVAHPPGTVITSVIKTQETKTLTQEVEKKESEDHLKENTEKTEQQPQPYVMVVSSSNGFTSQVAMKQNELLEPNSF
In short: as §1

[6] = biological target: T5, EHF (Homo sapiens, UniProt Q9NZC4 1-300); conditions: protein: recombinant; tags: N-terminal GST; dsDNA, one strand shown
T5 sequence: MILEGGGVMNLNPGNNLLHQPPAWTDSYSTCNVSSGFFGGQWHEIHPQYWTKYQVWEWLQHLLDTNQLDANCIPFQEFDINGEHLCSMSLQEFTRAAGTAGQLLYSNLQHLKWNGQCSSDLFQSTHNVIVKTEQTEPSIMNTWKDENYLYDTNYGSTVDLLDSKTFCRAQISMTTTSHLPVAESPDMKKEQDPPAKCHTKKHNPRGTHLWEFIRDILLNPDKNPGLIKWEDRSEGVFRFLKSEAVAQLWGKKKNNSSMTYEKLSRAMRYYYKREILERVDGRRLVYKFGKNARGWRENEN
In short: as §1

[7] = biological target: SPI1 (Homo sapiens, UniProt P17947 1-270); conditions: protein: recombinant; tags: N-terminal GST; dsDNA, one strand shown
In short: as §1

[8] = biological target: SPIB (Homo sapiens, UniProt Q01892 1-262); conditions: protein: recombinant; tags: N-terminal GST; dsDNA, one strand shown
Chain of SPIB (Q01892 whole entry): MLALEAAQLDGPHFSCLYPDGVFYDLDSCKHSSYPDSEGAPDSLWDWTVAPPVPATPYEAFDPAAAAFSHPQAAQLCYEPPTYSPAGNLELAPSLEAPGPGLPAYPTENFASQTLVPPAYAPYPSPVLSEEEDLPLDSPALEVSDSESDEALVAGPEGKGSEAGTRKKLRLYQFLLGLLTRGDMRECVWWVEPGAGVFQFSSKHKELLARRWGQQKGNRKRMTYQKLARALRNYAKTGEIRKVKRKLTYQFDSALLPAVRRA
In short: as §1

[9] = biological target: T6, ELK3 (Homo sapiens, UniProt P41970 1-407); conditions: protein: recombinant; tags: N-terminal GST; dsDNA, one strand shown
T6 sequence: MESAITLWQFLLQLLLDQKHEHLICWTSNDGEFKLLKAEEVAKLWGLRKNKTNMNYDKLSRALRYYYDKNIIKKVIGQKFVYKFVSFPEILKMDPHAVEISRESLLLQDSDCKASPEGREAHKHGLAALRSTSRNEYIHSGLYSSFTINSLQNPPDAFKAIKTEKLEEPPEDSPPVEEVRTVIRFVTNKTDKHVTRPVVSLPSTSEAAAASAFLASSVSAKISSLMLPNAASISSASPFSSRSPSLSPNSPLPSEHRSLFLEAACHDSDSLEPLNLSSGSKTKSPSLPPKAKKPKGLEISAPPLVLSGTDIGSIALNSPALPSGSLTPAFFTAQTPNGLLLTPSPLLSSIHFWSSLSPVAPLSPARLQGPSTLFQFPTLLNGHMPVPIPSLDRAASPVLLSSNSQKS
In short: as §1

[10] = biological target: T7, FEV (Homo sapiens, UniProt Q99581 1-238); conditions: protein: recombinant; tags: N-terminal GST; dsDNA, one strand shown
T7 sequence: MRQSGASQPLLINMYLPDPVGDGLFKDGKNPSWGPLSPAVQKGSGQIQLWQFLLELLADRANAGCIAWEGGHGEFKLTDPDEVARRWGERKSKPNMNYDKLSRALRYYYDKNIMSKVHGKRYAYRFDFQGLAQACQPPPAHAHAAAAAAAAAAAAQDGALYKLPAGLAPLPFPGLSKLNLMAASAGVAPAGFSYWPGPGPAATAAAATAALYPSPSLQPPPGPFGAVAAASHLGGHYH
In short: as §1

[11] = biological target: ETV5 (Homo sapiens, UniProt P41161 1-510); conditions: protein: recombinant; tags: N-terminal GST; dsDNA, one strand shown
Chain of ETV5 (P41161 whole entry): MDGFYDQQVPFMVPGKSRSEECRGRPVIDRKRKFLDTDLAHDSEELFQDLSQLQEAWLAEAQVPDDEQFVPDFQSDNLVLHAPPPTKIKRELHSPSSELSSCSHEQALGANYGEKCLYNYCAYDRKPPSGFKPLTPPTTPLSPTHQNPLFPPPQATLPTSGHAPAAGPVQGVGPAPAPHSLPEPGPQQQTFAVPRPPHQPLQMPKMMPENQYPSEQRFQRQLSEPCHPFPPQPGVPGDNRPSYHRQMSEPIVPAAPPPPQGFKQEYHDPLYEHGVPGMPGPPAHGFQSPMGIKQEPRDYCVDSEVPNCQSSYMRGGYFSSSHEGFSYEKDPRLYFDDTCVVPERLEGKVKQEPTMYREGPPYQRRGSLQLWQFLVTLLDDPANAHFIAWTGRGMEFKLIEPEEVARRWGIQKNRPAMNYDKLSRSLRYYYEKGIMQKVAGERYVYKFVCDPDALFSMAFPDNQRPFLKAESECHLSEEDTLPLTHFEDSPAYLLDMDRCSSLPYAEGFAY
In short: as §1

[12] = biological target: HSF1 (Homo sapiens, UniProt Q00613 1-529); conditions: protein: recombinant; tags: N-terminal GST; chain copies: 3; dsDNA, one strand shown
Chain of HSF1 (Q00613 whole entry): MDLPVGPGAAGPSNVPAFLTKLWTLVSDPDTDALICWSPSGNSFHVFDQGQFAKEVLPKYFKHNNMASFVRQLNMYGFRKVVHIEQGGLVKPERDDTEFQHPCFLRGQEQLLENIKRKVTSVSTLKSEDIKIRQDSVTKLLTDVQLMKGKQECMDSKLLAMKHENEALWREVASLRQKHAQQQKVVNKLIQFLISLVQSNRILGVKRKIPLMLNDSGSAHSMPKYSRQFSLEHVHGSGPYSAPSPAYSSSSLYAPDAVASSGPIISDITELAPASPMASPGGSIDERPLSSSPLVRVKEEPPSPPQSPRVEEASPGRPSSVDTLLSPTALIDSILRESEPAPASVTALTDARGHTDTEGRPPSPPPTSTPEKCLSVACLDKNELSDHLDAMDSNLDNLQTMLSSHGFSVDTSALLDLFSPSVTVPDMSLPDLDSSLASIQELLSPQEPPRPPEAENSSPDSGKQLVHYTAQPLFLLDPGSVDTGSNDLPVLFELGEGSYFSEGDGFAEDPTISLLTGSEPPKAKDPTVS
In short: as §1

[13] = biological target: T8, SPIC (Homo sapiens, UniProt Q8N5J4 1-248); conditions: protein: recombinant; tags: N-terminal GST; dsDNA, one strand shown
T8 sequence: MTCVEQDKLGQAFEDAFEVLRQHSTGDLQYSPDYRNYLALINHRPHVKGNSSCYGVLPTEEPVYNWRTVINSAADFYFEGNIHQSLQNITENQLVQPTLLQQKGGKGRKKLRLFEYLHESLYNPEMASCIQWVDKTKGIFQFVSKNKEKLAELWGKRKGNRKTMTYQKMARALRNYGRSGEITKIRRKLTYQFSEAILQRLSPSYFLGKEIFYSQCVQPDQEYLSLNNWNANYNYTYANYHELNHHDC
In short: as §1

[14] = biological target: ELF4 (Homo sapiens, UniProt Q99607 1-663); conditions: protein: recombinant; tags: N-terminal GST; dsDNA, one strand shown
Chain of ELF4 (Q99607 whole entry): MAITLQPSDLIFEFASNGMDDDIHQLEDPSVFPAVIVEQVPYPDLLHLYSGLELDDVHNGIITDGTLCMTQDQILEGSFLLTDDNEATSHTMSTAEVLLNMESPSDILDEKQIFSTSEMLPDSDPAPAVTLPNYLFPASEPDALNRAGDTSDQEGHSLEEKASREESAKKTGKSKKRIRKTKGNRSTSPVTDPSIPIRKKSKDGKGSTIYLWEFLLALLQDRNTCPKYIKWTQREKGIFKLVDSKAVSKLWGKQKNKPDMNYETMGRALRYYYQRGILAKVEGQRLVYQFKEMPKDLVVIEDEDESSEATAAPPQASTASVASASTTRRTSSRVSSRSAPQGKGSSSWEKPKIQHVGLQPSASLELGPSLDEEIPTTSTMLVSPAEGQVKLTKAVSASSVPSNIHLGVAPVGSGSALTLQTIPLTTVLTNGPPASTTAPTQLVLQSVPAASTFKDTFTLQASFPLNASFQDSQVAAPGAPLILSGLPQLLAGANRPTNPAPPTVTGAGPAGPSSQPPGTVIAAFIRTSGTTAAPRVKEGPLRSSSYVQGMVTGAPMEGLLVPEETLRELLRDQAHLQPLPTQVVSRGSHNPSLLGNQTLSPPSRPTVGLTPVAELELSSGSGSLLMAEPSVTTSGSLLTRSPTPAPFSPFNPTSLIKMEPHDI
In short: as §1

[15] = biological target: T9, ELK4 (Homo sapiens, UniProt P28324-2 1-405); conditions: protein: recombinant; tags: N-terminal GST; dsDNA, one strand shown
T9 sequence: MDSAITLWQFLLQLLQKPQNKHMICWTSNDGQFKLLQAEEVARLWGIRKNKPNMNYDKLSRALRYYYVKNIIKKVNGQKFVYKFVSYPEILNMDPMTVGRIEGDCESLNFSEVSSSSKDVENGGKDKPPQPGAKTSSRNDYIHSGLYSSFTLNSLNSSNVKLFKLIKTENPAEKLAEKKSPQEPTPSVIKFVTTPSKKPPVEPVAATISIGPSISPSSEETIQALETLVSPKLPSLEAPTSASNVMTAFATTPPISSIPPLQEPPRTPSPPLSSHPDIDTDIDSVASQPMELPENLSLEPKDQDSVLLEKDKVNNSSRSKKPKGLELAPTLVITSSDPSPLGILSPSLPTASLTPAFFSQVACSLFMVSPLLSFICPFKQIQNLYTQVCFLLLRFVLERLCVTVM
In short: as §1

[16] = biological target: T10, ETV2 (Homo sapiens, UniProt O00321 1-342); conditions: protein: recombinant; tags: N-terminal GST; dsDNA, one strand shown
T10 sequence: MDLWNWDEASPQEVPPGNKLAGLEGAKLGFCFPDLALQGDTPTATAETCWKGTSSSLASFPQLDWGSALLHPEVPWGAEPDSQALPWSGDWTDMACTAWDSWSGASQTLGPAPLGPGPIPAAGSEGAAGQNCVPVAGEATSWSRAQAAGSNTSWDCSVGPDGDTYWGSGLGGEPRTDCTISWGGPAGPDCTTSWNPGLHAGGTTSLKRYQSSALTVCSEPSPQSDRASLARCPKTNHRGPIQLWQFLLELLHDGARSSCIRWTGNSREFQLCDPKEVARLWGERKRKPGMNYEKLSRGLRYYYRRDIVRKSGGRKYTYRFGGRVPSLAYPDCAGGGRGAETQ
In short: as §1

[17] = biological target: T11, ELF3 (Homo sapiens, UniProt P78545 1-371); conditions: protein: recombinant; tags: N-terminal GST; dsDNA, one strand shown
T11 sequence: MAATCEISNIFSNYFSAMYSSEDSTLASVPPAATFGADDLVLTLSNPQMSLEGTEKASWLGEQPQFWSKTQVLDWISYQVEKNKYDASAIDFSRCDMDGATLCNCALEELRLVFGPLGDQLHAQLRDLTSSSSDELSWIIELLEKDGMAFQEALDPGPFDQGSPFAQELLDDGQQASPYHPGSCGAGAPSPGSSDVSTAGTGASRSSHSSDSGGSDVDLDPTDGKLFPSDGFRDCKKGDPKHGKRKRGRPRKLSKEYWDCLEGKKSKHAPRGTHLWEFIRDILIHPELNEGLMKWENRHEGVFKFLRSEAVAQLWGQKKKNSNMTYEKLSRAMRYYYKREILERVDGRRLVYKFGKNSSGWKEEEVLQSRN
In short: as §1

[18] = biological target: CRX (Homo sapiens, UniProt O43186 1-299); conditions: protein: recombinant; tags: N-terminal GST; dsDNA, one strand shown
Chain of CRX (O43186 whole entry): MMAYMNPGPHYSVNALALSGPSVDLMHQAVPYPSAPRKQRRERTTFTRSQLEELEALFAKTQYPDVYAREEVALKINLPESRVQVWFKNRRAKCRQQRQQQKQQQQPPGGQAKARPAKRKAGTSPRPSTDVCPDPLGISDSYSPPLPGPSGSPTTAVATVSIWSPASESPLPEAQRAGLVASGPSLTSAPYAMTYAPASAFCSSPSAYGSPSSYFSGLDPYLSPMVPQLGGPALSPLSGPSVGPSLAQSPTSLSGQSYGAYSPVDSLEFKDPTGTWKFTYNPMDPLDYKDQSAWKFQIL
In short: as §1

[19] = biological target: ETV1 (Homo sapiens, UniProt P50549 1-477); conditions: protein: recombinant; tags: N-terminal GST; dsDNA, one strand shown
Chain of ETV1 (P50549 whole entry): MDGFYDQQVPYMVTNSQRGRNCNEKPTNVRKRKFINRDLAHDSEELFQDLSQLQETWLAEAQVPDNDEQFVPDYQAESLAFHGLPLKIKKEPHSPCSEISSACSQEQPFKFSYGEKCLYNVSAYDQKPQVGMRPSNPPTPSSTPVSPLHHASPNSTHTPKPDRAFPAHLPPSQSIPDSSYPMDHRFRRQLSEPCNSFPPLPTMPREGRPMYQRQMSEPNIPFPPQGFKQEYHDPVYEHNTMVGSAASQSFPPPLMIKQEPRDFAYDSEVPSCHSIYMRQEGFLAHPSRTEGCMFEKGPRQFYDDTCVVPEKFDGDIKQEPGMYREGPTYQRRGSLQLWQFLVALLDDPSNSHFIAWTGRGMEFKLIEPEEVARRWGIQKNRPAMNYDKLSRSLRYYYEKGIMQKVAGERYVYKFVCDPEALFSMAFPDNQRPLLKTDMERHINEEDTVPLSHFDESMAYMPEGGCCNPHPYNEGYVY
In short: as §1

ATCTAG
binding signal [1]: 1.12 fold enrichment (6-mer frequency, TF over GST control)
binding signal [2]: 1.16 fold enrichment (6-mer frequency, TF over GST control)
binding signal [3]: 1.12 fold enrichment (6-mer frequency, TF over GST control)
binding signal [4]: 1.1 fold enrichment (6-mer frequency, TF over GST control)
binding signal [5]: 1.1 fold enrichment (6-mer frequency, TF over GST control)
binding signal [6]: 1.14 fold enrichment (6-mer frequency, TF over GST control)
binding signal [7]: 1.14 fold enrichment (6-mer frequency, TF over GST control)
binding signal [8]: 1.2 fold enrichment (6-mer frequency, TF over GST control)
binding signal [9]: 1.23 fold enrichment (6-mer frequency, TF over GST control)
binding signal [10]: 1.04 fold enrichment (6-mer frequency, TF over GST control)
binding signal [11]: 1 fold enrichment (6-mer frequency, TF over GST control)
binding signal [12]: 2.66 fold enrichment (6-mer frequency, TF over GST control)
binding signal [13]: 1.19 fold enrichment (6-mer frequency, TF over GST control)
binding signal [14]: 1.09 fold enrichment (6-mer frequency, TF over GST control)
binding signal [15]: 1.27 fold enrichment (6-mer frequency, TF over GST control)
binding signal [16]: 1.06 fold enrichment (6-mer frequency, TF over GST control)
binding signal [17]: 1.24 fold enrichment (6-mer frequency, TF over GST control)
binding signal [18]: 1.7 fold enrichment (6-mer frequency, TF over GST control)
binding signal [19]: 1.03 fold enrichment (6-mer frequency, TF over GST control)
